Test results from publication PMC8384837, “Expanding the binding specificity for RNA recognition by a PUF domain”.

How the values were obtained:
Experiment in all cases: yeast three-hybrid, YBZ-1, SC-Leu-His + 0.5 mM 3-AT, 4 days
Details in all cases: tags: N-Gal4 AD-HA kept; label: inside an RPR1-promoter hybrid RNA with tandem MS2 sites; ssRNA
[1] = target: PUM1 PUF domain R2-KLV (Homo sapiens, UniProt Q14671 828-1176, N899K;Y900L;Q903V)
Summary of the method: (§1)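 The interaction score is the logarithmic change in variant frequency from input to selection. It uses log2, with a pseudocount of 1 for absent variants, and frequencies came from PCR-amplified, Illumina-sequenced repeat regions. The libraries were Pumilio-1 PUF domains randomized at the three base-contacting residues per repeat, co-expressed with matching RNA elements in strain YBZ-1 (LexA–MS2 coat fusion, HIS3 reporter). Plating lasted four days on SC-Leu (input) or SC-Leu-His + 0.5 mM 3-AT (selection).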

[2] = target: PUM1 PUF domain R3-KPG (Homo sapiens, UniProt Q14671 828-1176, C935K;R936P;Q939G)
Summary of the method: as §1

[3] = target: PUM1 PUF domain R4-GHW (Homo sapiens, UniProt Q14671 828-1176, N971G;Q975W)
Summary of the method: as §1

[4] = target: PUM1 PUF domain R4-WGV (Homo sapiens, UniProt Q14671 828-1176, N971W;H972G;Q975V)
Summary of the method: as §1

[5] = target: PUM1 PUF domain R7-LYW (Homo sapiens, UniProt Q14671 828-1176, S1079L;N1080Y;E1083W)
Summary of the method: as §1

[6] = target: PUM1 PUF domain R3-THE R4-TFR R7-NPG (Homo sapiens, UniProt Q14671 828-1176, C935T;R936H;Q939E;N971T;H972F;Q975R;S1079N;N1080P;E1083G)
Chain of PUM1 PUF domain R3-THE R4-TFR R7-NPG (Q14671 828-1176 C935T/R936H/Q939E/N971T/H972F/Q975R/S1079N/N1080P/E1083G): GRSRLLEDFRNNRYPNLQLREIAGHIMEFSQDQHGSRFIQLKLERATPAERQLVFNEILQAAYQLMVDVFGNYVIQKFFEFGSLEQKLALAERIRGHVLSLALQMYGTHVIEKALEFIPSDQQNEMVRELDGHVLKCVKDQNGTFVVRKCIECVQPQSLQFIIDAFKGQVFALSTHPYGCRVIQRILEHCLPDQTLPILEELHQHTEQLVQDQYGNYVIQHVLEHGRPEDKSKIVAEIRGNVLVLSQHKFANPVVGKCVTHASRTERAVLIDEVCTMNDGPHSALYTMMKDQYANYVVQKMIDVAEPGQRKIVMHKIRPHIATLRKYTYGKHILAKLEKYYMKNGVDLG
Summary of the method: as §1

[7] = target: PUM1 PUF domain R5-RSN (Homo sapiens, UniProt Q14671 828-1176, C1007R;R1008S;Q1011N)
Chain of PUM1 PUF domain R5-RSN (Q14671 828-1176 C1007R/R1008S/Q1011N): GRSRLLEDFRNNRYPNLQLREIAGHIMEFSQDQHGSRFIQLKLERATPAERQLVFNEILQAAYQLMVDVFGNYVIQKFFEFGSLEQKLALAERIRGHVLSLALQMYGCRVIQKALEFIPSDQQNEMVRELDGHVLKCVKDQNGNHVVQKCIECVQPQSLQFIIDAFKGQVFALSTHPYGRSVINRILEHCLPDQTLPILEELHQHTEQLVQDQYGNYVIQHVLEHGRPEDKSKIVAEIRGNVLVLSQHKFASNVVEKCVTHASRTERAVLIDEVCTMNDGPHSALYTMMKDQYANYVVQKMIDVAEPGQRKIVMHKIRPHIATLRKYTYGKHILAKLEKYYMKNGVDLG
Summary of the method: as §1

[8] = target: PUM1 PUF domain R5-RAI (Homo sapiens, UniProt Q14671 828-1176, C1007R;R1008A;Q1011I)
Chain of PUM1 PUF domain R5-RAI (Q14671 828-1176 C1007R/R1008A/Q1011I): as the sequence (Q14671 828-1176 C1007R/R1008S/Q1011N) above, with S181A, N184I counted along it
Summary of the method: as §1

## GGCUAGAACUAGUGGAUCCCCCGGCGCCCGGCGGCUCGAGCCCGGGUAAGUGUAAAGAGUCUGCAUGCCGCCGGGCGCCAUGCCUGCAGGUCGACUCUAGAAAACAUG
[1]
  binding signal: 6.33 log2 enrichment (interaction score)

## GGCUAGAACUAGUGGAUCCCCCGGCGCCCGGCGGCUCGAGCCCGGGUAAGUGUAAUUAGUCUGCAUGCCGCCGGGCGCCAUGCCUGCAGGUCGACUCUAGAAAACAUG
[2]
  binding signal: 4.43 log2 enrichment (interaction score)

## GGCUAGAACUAGUGGAUCCCCCGGCGCCCGGCGGCUCGAGCCCGGGUAAGUGUAUAUAGUCUGCAUGCCGCCGGGCGCCAUGCCUGCAGGUCGACUCUAGAAAACAUG
[3]
  binding signal: 4.35 log2 enrichment (interaction score)
[4]
  binding signal: 3.61 log2 enrichment (interaction score)

## GGCUAGAACUAGUGGAUCCCCCGGCGCCCGGCGGCUCGAGCCCGGGUAAGUUUAAAUAGUCUGCAUGCCGCCGGGCGCCAUGCCUGCAGGUCGACUCUAGAAAACAUG
[5]
  binding signal: 4.45 log2 enrichment (interaction score)

## GGCUAGAACUAGUGGAUCCCCCGGCGCCCGGCGGCUCGAGCCCGGGUAAGUUUACGUAGUCUGCAUGCCGCCGGGCGCCAUGCCUGCAGGUCGACUCUAGAAAACAUG
[6]
  binding signal: 5.28 log2 enrichment (interaction score)

## GGCUAGAACUAGUGGAUCCCCCGGCGCCCGGCGGCUCGAGCCCGGGUAAGUGUACAUAGUCUGCAUGCCGCCGGGCGCCAUGCCUGCAGGUCGACUCUAGAAAACAUG
[3]
  binding signal: 4.34 log2 enrichment (interaction score)
[4]
  binding signal: 3.2 log2 enrichment (interaction score)

## GGCUAGAACUAGUGGAUCCCCCGGCGCCCGGCGGCUCGAGCCCGGGUAAGUGUCAAUAGUCUGCAUGCCGCCGGGCGCCAUGCCUGCAGGUCGACUCUAGAAAACAUG
[7]
  binding signal: 3.76 log2 enrichment (interaction score)
[8]
  binding signal: 0.78 log2 enrichment (interaction score)
